# Experimental data from paper PMC3218832.
# Biological target: RELARELA (p65 homodimer) (Homo sapiens, UniProt Q04206 1-307)
# Experiment: protein binding microarray; high values mean tight binding
# Settings: dsDNA, one strand shown
# Chain of RELARELA (p65 homodimer) (Q04206 1-307): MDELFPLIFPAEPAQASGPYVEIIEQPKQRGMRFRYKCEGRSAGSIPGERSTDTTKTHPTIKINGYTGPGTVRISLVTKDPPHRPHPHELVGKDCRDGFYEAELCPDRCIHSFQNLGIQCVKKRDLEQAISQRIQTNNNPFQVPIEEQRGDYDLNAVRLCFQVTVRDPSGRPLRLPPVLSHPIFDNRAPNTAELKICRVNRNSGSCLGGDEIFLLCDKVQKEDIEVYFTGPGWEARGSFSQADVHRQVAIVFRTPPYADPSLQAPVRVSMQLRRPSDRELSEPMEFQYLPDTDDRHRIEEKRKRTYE
row,Sequence,binding signal [z-score]
1,CAGGATCCCCT,-0.318
2,AGATTTATCCC,-0.076
3,CAGTAATTCCC,2.18
4,GGAGGTACCCT,-0.125
5,GAGAACTTCCT,0.439
6,CGAAGCATCCT,-1.05
7,CAGGACTTCCT,-0.0226
8,GGAGTAATCCC,0.396
9,AGGGGATCCCT,1.82
10,CGAATATTCCC,1.87
11,GGATTCATCCT,-0.727
12,GAAGTGCTCCT,-0.661
13,AGGTAGGCCCT,-0.932
14,CAAAGTCCCCT,0.169
15,CGAAGGACCCT,-1.31
16,AGAGACACCCC,-0.871
17,GGAGACTTCCC,1.11
18,GGGGACACCCC,0.873
19,AGAGTATTCCC,1.05

row,Sequence,binding signal [z-score]
1,CAAGGGGTCCT,-0.5
2,AGGTGTCCCCC,0.286
3,AAGTAGTCCCC,0.275
4,GAGATTTTCCT,1.17
5,GAAGGAACCCT,-0.526
6,AGGAATGCCCT,1.19
7,CAGTTACTCCT,-0.453
8,GAATGTTTCCC,2.03
9,CAAGAGATCCT,-0.295
10,AGAATTTCCCC,3.09
11,CGGGTATTCCT,1.71
12,CAGTGAGTCCC,0.14
13,CAGAATACCCT,0
14,AAAAAGCCCCC,1.22
15,GGAAGAACCCC,0.624
16,GGAATACTCCC,0.714
17,CAGGGCCTCCC,-0.644
18,AAGATTTCCCC,2.26
19,CAAAGTTTCCT,0.729

# Biological target: p50p50 homodimer (Homo sapiens, UniProt P19838 7-356)
# Sequence (P19838 7-356): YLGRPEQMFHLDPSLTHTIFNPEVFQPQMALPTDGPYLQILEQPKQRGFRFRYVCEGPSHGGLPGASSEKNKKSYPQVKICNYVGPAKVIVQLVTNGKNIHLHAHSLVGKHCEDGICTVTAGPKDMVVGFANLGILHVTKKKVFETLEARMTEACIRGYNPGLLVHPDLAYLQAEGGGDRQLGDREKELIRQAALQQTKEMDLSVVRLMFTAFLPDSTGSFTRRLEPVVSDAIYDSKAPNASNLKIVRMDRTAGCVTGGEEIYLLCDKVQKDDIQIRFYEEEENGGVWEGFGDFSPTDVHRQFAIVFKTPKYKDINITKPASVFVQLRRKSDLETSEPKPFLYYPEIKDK
# Experiment: as above
# Settings: dsDNA, one strand shown
row,Sequence,binding signal [z-score]
1,CAGGATCCCCT,1.34
2,AGATTTATCCC,-0.338
3,CAGTAATTCCC,0.948
4,GGAGGTACCCT,0.0465
5,GAGAACTTCCT,-0.697
6,CGAAGCATCCT,-3.51
7,CAGGACTTCCT,-0.664
8,GGAGTAATCCC,-0.279
9,AGGGGATCCCT,1.11
10,CGAATATTCCC,0.695
11,GGATTCATCCT,-2.29
12,GAAGTGCTCCT,-1.67
13,AGGTAGGCCCT,-0.756
14,CAAAGTCCCCT,1.47
15,CGAAGGACCCT,-1.42
16,AGAGACACCCC,-0.237
17,GGAGACTTCCC,0.00445
18,GGGGACACCCC,0.656
19,AGAGTATTCCC,0.224

row,Sequence,binding signal [z-score]
1,CAAGGGGTCCT,-0.988
2,AGGTGTCCCCC,1.17
3,AAGTAGTCCCC,1.21
4,GAGATTTTCCT,-0.538
5,GAAGGAACCCT,-1.31
6,AGGAATGCCCT,-0.455
7,CAGTTACTCCT,-1.22
8,GAATGTTTCCC,0.423
9,CAAGAGATCCT,-1.92
10,AGAATTTCCCC,1.24
11,CGGGTATTCCT,0.73
12,CAGTGAGTCCC,0.525
13,CAGAATACCCT,1.12
14,AAAAAGCCCCC,1.3
15,GGAAGAACCCC,0.621
16,GGAATACTCCC,0.226
17,CAGGGCCTCCC,-0.933
18,AAGATTTCCCC,1.48
19,CAAAGTTTCCT,-0.548

# Biological target: T1, p52p52 homodimer (Homo sapiens, UniProt Q00653 4-332)
# T1 sequence: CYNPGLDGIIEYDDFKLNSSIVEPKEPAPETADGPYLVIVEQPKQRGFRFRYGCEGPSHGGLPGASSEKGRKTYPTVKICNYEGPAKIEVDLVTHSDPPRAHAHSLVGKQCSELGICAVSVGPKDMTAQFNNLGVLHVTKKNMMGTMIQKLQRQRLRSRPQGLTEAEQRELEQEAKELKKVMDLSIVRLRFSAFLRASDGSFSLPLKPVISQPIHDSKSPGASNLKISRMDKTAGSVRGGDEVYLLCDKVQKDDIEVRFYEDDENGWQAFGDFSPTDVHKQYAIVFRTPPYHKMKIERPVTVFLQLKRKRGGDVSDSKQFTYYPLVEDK
# Experiment: as above
# Settings: dsDNA, one strand shown
row,Sequence,binding signal [z-score]
1,CAGGATCCCCT,1.3
2,AGATTTATCCC,-0.0792
3,CAGTAATTCCC,0.804
4,GGAGGTACCCT,-0.0665
5,GAGAACTTCCT,-0.718
6,CGAAGCATCCT,-0.775
7,CAGGACTTCCT,-0.608
8,GGAGTAATCCC,0.000216
9,AGGGGATCCCT,2.11
10,CGAATATTCCC,0.525
11,GGATTCATCCT,-0.817
12,GAAGTGCTCCT,-0.792
13,AGGTAGGCCCT,-0.535
14,CAAAGTCCCCT,1.68
15,CGAAGGACCCT,-0.622
16,AGAGACACCCC,-0.229
17,GGAGACTTCCC,0.117
18,GGGGACACCCC,2.83
19,AGAGTATTCCC,0.305

row,Sequence,binding signal [z-score]
1,CAAGGGGTCCT,-0.106
2,AGGTGTCCCCC,0.966
3,AAGTAGTCCCC,1
4,GAGATTTTCCT,-0.404
5,GAAGGAACCCT,-0.566
6,AGGAATGCCCT,-0.376
7,CAGTTACTCCT,-0.649
8,GAATGTTTCCC,0.332
9,CAAGAGATCCT,-0.611
10,AGAATTTCCCC,2.64
11,CGGGTATTCCT,1.4
12,CAGTGAGTCCC,0.308
13,CAGAATACCCT,0.546
14,AAAAAGCCCCC,2.26
15,GGAAGAACCCC,0.666
16,GGAATACTCCC,-0.025
17,CAGGGCCTCCC,-0.467
18,AAGATTTCCCC,2.39
19,CAAAGTTTCCT,-0.572

# Biological target: RELA (p65) subunit of heterodimer;p50 subunit (Homo sapiens;Homo sapiens, UniProt Q04206;P19838 1-307;7-356)
# Sequence (Q04206 1-307, chain 1 of 2): as the sequence (Q04206 1-307) above
# Sequence (P19838 7-356, chain 2 of 2): as the sequence (P19838 7-356) above
# Experiment: as above
# Settings: dsDNA, one strand shown
row,Sequence,binding signal [z-score]
1,CAGGATCCCCT,1.91
2,AGATTTATCCC,-0.321
3,CAGTAATTCCC,1.12
4,GGAGGTACCCT,0.0938
5,GAGAACTTCCT,-0.503
6,CGAAGCATCCT,-1.25
7,CAGGACTTCCT,-0.403
8,GGAGTAATCCC,-0.0898
9,AGGGGATCCCT,2.32
10,CGAATATTCCC,0.873
11,GGATTCATCCT,-1.18
12,GAAGTGCTCCT,-0.918
13,AGGTAGGCCCT,-0.978
14,CAAAGTCCCCT,1.79
15,CGAAGGACCCT,-0.948
16,AGAGACACCCC,-0.459
17,GGAGACTTCCC,0.505
18,GGGGACACCCC,1.56
19,AGAGTATTCCC,0.534

row,Sequence,binding signal [z-score]
1,CAAGGGGTCCT,-1.06
2,AGGTGTCCCCC,1.2
3,AAGTAGTCCCC,1.09
4,GAGATTTTCCT,-0.116
5,GAAGGAACCCT,-0.887
6,AGGAATGCCCT,-0.147
7,CAGTTACTCCT,-0.763
8,GAATGTTTCCC,1.09
9,CAAGAGATCCT,-1.27
10,AGAATTTCCCC,2.2
11,CGGGTATTCCT,0.593
12,CAGTGAGTCCC,0.411
13,CAGAATACCCT,0.635
14,AAAAAGCCCCC,1.98
15,GGAAGAACCCC,1.02
16,GGAATACTCCC,0.507
17,CAGGGCCTCCC,-0.699
18,AAGATTTCCCC,2.11
19,CAAAGTTTCCT,-0.313
